Active and inactive are the calls of the source. Unless noted, no stated cut-off is given here; in the data, active means inhibition above about 80%; inactive means the rest.
Columns and labels:
[1] = LFS_MB_P medulloblastoma growth inhibition, cell-based, chromothripsis tumors, cisplatin or BGB combos (AID 1671449); conditions: LFS_MB_P medulloblastoma cells;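 further: cells exposed for 96 hours; 0% = vehicle DMSO and 100% = killing by high DMSO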
[2] = HDN33 neuroblastoma growth inhibition, cell-based, chromothripsis tumors, cisplatin or BGB combos (AID 1671450); conditions: HDN33 neuroblastoma cells, stronger effect = higher value;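 further: cells exposed to compound for four days; 0% = vehicle DMSO and 100% = cell killing by high DMSO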
[3] = ICB984 medulloblastoma cell growth inhibition, synergistic combos for chromothripsis tumors, cisplatin or BGB combos (AID 1671451; call rule not given here;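 further: cells exposed for 96 hours before readout; 0% = vehicle DMSO and 100% = killing by high DMSO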); conditions: ICB984 medulloblastoma cells, drug combinations, stronger effect = higher value
[4] = LFS_MB_1R medulloblastoma cell growth inhibition, synergistic combos for chromothripsis tumors, cisplatin or BGB combos (AID 1671452); conditions: LFS_MB_1R medulloblastoma cells, stronger effect = higher value;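 further: cells exposed for 96 hours before readout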
[5] = HTB85 osteosarcoma cell growth inhibition, synergistic combos for chromothripsis tumors, BGB or cisplatin IC20 combos (AID 1671453); conditions: HTB85 osteosarcoma cells, drug combinations, stronger effect = higher value;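 further: cells exposed for 96 hours before readout; 0% = vehicle DMSO and 100% = high DMSO killing control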
[6] = CRL2098 osteosarcoma cell growth inhibition, synergistic combos for chromothripsis tumors, BGB or cisplatin IC20 combos (AID 1671454); conditions: CRL2098 osteosarcoma cells, drug combinations, stronger effect = higher value;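 further: cells exposed for 96 h before readout; 0% = vehicle DMSO and 100% = killing by high DMSO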
[7] = HD-MB03 medulloblastoma cell growth inhibition, synergistic combos for chromothripsis tumors, BGB or cisplatin IC20 combos (AID 1671455; in the data active means inhibition above about 83%;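 further: 0% = vehicle DMSO and 100% = high DMSO as cytotoxic control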); conditions: HD-MB03 medulloblastoma cells, stronger effect = higher value
[8] = UWB1.289 ovarian carcinoma cell growth inhibition, synergistic combos for chromothripsis tumors, BGB or cisplatin combos (AID 1671456); conditions: UWB1.289 ovarian carcinoma cells, stronger effect = higher value;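 further: cells exposed to compound for four days; 0% = vehicle DMSO and 100% = killing by high DMSO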
[9] = LFS_MB_2R medulloblastoma cell growth inhibition, synergistic combos for chromothripsis tumors, cisplatin combos (AID 1671457); conditions: LFS_MB_2R medulloblastoma cells, stronger effect = higher value;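 further: cells exposed to compound for four days before readout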
[10] = MDA-MB-436 breast carcinoma cell growth inhibition, synergistic combos for chromothripsis tumors, BGB or cisplatin combos (AID 1671458; call rule not given here;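 further: cells exposed for 96 hours; 0% = vehicle DMSO and 100% = killing by high DMSO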); conditions: MDA-MB-436 breast carcinoma growth inhibition, drug combinations, stronger effect = higher value
[11] = UWB1.289_BRCA1 ovarian cancer growth, cell-based, BGB or cisplatin combinations (AID 1671459); conditions: UWB1.289 BRCA1 ovarian carcinoma, drug combinations, stronger effect = higher value
[12] = human astrocyte viability loss, single and combined drugs, cytotoxicity control for chromothriptic childhood tumor combination screen, cell-based, BGB or cisplatin IC20 combos (AID 1671460); conditions: Human astrocytes, drug combinations, stronger effect = higher value;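 further: cells exposed to compounds for 96 hours before viability readout; 0% = vehicle and 100% = killing control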
[13] = growth inhibition of BT084 medulloblastoma cells, cell-based, ICGC_MB145, cisplatin and BGB IC40 combos (AID 1671461); conditions: drug combinations, stronger effect = higher value;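 further: cells exposed to drugs for 96 hours; 0% = vehicle DMSO and 100% = high DMSO full killing control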
[14] = growth inhibition of RCMB18 medulloblastoma cells, cell-based, cisplatin and BGB IC40 combos (AID 1671462); conditions: stronger effect = higher value;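 further: cells exposed to compound for four days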
[15] = growth inhibition of CRL1545 osteosarcoma cells, cell-based, cisplatin and BGB IC20 combos (AID 1671464); conditions: stronger effect = higher value;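 further: cells exposed to compound for 96 hours before readout; 0% = vehicle DMSO and 100% = high DMSO killing control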
[16] = measured here: combination with BGB IC40, at 0.05 µM
[17] = measured here: with BGB IC20 combination, at 0.5 µM
[18] = measured here: with cisplatin IC20 combination, at 0.5 µM
[19] = measured here: combination with cisplatin, at 0.5 µM
[20] = measured here: combination with cisplatin, at 5 µM

Question: For CC(C)(O)[C@H]1CC[C@@](C)(C2[C@@H](O)C[C@@]3(C)[C@@H]4C[C@H](O)C5C(C)(C)[C@@H](O)CCC56CC46CC[C@]23C)O1 (stereo partly drawn), which inhibition ([1]; at 0.5 µM, stronger effect = higher value) is on record?
Answer: -20.9% (inactive)

Question: And the inhibition ([1]; measured here: combination with BGB IC20, at 0.005 µM)?
Answer: -17.4%

Question: What about the inhibition ([1]; measured here: combination with BGB IC40, at 0.005 µM) of the same compound?
Answer: 78.4%

Question: What about the inhibition [1, 16] of the same compound?
Answer: -19.9%

Question: What about the inhibition ([1]; measured here: combination with cisplatin, at 0.5 µM, stronger effect = higher value) of the same compound?
Answer: -28%

Question: And the inhibition ([1]; measured here: combination with cisplatin, at 5 µM, stronger effect = higher value)?
Answer: -7.56%

Question: What about the inhibition ([2]; BGB combo, at 5 µM) of the same compound?
Answer: -24.9%

Question: What about the inhibition ([2]; at 0.5 µM) of the same compound?
Answer: 2.8% (inactive)

Question: And the inhibition ([2]; cisplatin combo, at 5 µM)?
Answer: -13.8%

Question: And the inhibition [2, 17]?
Answer: -6.04%

Question: What about the inhibition [2, 18] of the same compound?
Answer: 14.5%

Question: And the inhibition ([2]; single agent, at 5 µM)?
Answer: -12.8%

Question: What about the inhibition ([3]; BGB IC20 combo, at 0.005 µM) of the same compound?
Answer: -5.6%

Question: What about the inhibition ([3]; BGB IC40 combo, at 0.005 µM) of the same compound?
Answer: -12.2%

Question: And the inhibition ([3]; BGB IC40 combo, at 0.05 µM)?
Answer: -16.5%

Question: What about the inhibition ([3]; at 0.5 µM) of the same compound?
Answer: -16.2% (inactive)

Question: What about the inhibition ([3]; cisplatin combo, at 0.05 µM) of the same compound?
Answer: -22.4%

Question: What about the inhibition ([3]; cisplatin combo, at 0.5 µM) of the same compound?
Answer: -30.1%

Question: What about the inhibition ([3]; cisplatin combo, at 5 µM) of the same compound?
Answer: -15.7%

Question: And the inhibition ([3]; measured here: 5 uM single agent, at 5 µM)?
Answer: -12.4%

Question: What about the inhibition ([4]; at 0.5 µM) of the same compound?
Answer: -15.4% (inactive)

Question: What about the inhibition [4, 16] of the same compound?
Answer: -5.25%

Question: What about the inhibition [4, 19] of the same compound?
Answer: -36.6%

Question: And the inhibition [4, 20]?
Answer: -6.73%

Question: And the inhibition ([5]; at 0.5 µM)?
Answer: -5.42% (inactive)

Question: What about the inhibition ([5]; measured here: with BGB IC20, at 0.5 µM) of the same compound?
Answer: 4.96%

Question: What about the inhibition ([5]; measured here: with BGB IC20, at 5 µM) of the same compound?
Answer: -8.72%

Question: What about the inhibition ([5]; measured here: with cisplatin IC20, at 0.5 µM) of the same compound?
Answer: -17.2%

Question: What about the inhibition ([5]; measured here: with cisplatin IC20, at 5 µM) of the same compound?
Answer: -11.8%

Question: And the inhibition ([5]; single agent, at 5 µM)?
Answer: 5.09%

Question: And the inhibition ([6]; at 0.5 µM)?
Answer: -14.8% (inactive)

Question: And the inhibition ([6]; measured here: combination with BGB at IC20, at 0.5 µM)?
Answer: -24.4%

Question: And the inhibition ([6]; measured here: combination with cisplatin at IC20, at 0.5 µM)?
Answer: -18.8%

Question: And the inhibition ([7]; at 0.5 µM)?
Answer: -9.5% (inactive)

Question: What about the inhibition ([7]; measured here: combo with BGB at IC20, at 0.5 µM) of the same compound?
Answer: -9.93%

Question: What about the inhibition ([7]; measured here: combo with cisplatin at IC20, at 0.5 µM) of the same compound?
Answer: -11.4%

Question: And the inhibition ([8]; at 0.5 µM)?
Answer: 0.78% (inactive)

Question: What about the inhibition ([8]; measured here: inhibition with BGB combination, at 0.05 µM) of the same compound?
Answer: -14.1%

Question: What about the inhibition ([8]; measured here: inhibition with cisplatin combination, at 0.05 µM) of the same compound?
Answer: -5.37%

Question: And the inhibition ([9]; at 0.5 µM)?
Answer: -6.35% (inactive)

Question: And the inhibition [9, 19]?
Answer: -24.6%

Question: And the inhibition [9, 20]?
Answer: -28.9%

Question: And the inhibition ([10]; at 0.5 µM)?
Answer: -12% (inactive)

Question: And the inhibition ([10]; measured here: BGB combination, at 0.5 µM)?
Answer: -4.92%

Question: What about the inhibition ([10]; measured here: BGB combination, at 5 µM) of the same compound?
Answer: -19.3%

Question: And the inhibition ([10]; measured here: cisplatin combination, at 0.5 µM)?
Answer: -27.4%

Question: And the inhibition ([10]; measured here: cisplatin combination, at 5 µM)?
Answer: -20.3%

Question: What about the inhibition ([11]; BGB combination, concentration series, at 5 µM) of the same compound?
Answer: 9.93%

Question: And the inhibition ([11]; at 0.5 µM)?
Answer: -4.21% (inactive)

Question: What about the inhibition ([11]; cisplatin combination, concentration series, at 5 µM) of the same compound?
Answer: 7.75%

Question: What about the inhibition ([12]; at 0.5 µM) of the same compound?
Answer: 0.26% (inactive)

Question: And the inhibition ([12]; measured here: combo with BGB IC20, at 0.5 µM)?
Answer: 10.1%

Question: What about the inhibition ([12]; measured here: combo with cisplatin IC20, at 0.5 µM) of the same compound?
Answer: -8.09%

Question: What about the inhibition ([13]; at 0.5 µM) of the same compound?
Answer: -8.31% (inactive)

Question: What about the inhibition ([13]; cisplatin combination, at 0.5 µM) of the same compound?
Answer: -3.58%

Question: And the inhibition ([13]; cisplatin combination, at 5 µM)?
Answer: -121%

Question: And the inhibition ([13]; measured here: BGB IC40 combination 0.05 uM, at 0.05 µM)?
Answer: -25.1%

Question: And the inhibition ([13]; single agent, at 5 µM)?
Answer: -6.41%

Question: And the inhibition ([14]; at 0.5 µM)?
Answer: -30.6% (inactive)

Question: And the inhibition ([14]; cisplatin combo, at 5 µM)?
Answer: -6.31%

Question: And the inhibition ([14]; measured here: BGB IC40 combination, at 0.05 µM)?
Answer: -14.5%

Question: And the inhibition [14, 19]?
Answer: -79%

Question: And the inhibition ([14]; single agent, at 5 µM)?
Answer: -0.285%

Question: What about the inhibition ([15]; at 0.5 µM) of the same compound?
Answer: 8.92% (inactive)

Question: What about the inhibition [15, 17] of the same compound?
Answer: -5.47%

Question: And the inhibition [15, 18]?
Answer: 14.8%

Question: And the inhibition ([15]; single agent, at 0.05 µM)?
Answer: -11.3%

Question: And the inhibition ([15]; single agent, at 5 µM)?
Answer: -13%
